26 molecules from PubChem BioAssay (NCI) can be followed below.

The panel holds about 83,000 compounds, 20% with a hit somewhere; the sample as a whole holds those more often.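 The test compound was applied at a single concentration to cells in 96-well plates for 48 hours, and percent growth was recorded.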 Activity calls are given as the source filed them. Rule for the calls: active = growth percent below 10; inactive = the rest.

This experiment relates to MDA-MB-468 breast. In words: NCI-60 one-dose screen, 48 h (100 = growth as untreated, 0 = no growth, -100 = all killed). The conditions noted are these: 10 µM unless noted.
Turning to `COc1ccc(C(=O)c2cc3c(N)c(C(=O)Nc4ccc(Br)cc4)sc3nc2C)cc1`, the growth was 72.8% (inactive).

Take `C[C@]12CCC3c4ccc(O)cc4C[C@@H](CCCCCCCCCS(=O)CCCC(F)(F)C(F)(F)F)C3C1CC[C@@H]2O` (stereo partly specified): the growth was 88% (inactive). To `C[n+]1c2ccccc2nc2ccc(NCCO)cc21` belongs 94% (inactive); to `CS(=O)(=O)c1nnc(-c2ccccc2)s1`, -8.46% (active).

In the case of `CC(=O)[C@H]1CCC/C=C/[C@@H]2C[C@H](O)C[C@H]2[C@H](O)/C=C/C(=O)O1`, the growth is -34.9% (active). With `CN1CCN(Cc2ccc(NC(=O)c3cccc(C#Cc4cnc(N)c5ncccc45)c3F)cc2C(F)(F)F)CC1` the figure was 70.6% (inactive); with `C[C@]12CCc3nc(Nc4cccc(O)c4)sc3C1=CC[C@@H]1[C@@H]2CC[C@]2(C)/C(=N\NC(N)=S)CC[C@@H]12`, -32.7% (active); with `Clc1nc(Cl)c2ncn(CC3(Cn4cnc5c(Cl)nc(Cl)nc54)COC3)c2n1`, -60.7% (active). To `Cc1c(C(=O)Nc2nc(-c3ccccc3)cs2)nnn1-c1cccc2ccccc12` belongs 12.3% [50 µM] (inactive); to `Cc1ccc(/C=N/Nc2nc(Nc3ccccc3)nc(-n3nc(C)cc3C)n2)cc1`, 60.9% (inactive); to `COc1ccc2nc(NC(=O)Nc3c(F)cccc3F)sc2c1`, 96.1% (inactive).

In the case of `CN(C)C(=O)OCc1nc2c(N3CCOCC3)nc(-c3ccccc3)nc2n1C`, the growth was -61.1% (active). To `CCCCCCCCCCCCCCCC(=O)OC1[C@@H](OC(=O)CCCCCCCCCCCCCCC)[C@@H](C(=O)N[C@@H](CCCCN)C(=O)OC)O[C@H]1n1cnc2c(=O)[nH]c(NC(=O)C(C)C)nc21` (stereo partly specified) belongs 83.1% (inactive). With `CC(C)c1ncc(CO)n1Cc1c(Cl)cccc1Cl` the figure was 97.5% (inactive); with `COc1ccc(-c2cc(/C=C3\C(=O)Nc4cc(Cl)ccc43)[nH]n2)cc1OC`, 65.5% (inactive); with `CC(C)C1=C[C@@]23CC[C@@H]4[C@](C)(CCC[C@@]4(C)C(=O)N4CCCNCC4)[C@H]2C[C@@H]1[C@H]1C(=O)CCC(=O)[C@H]13`, 101% (inactive).

As for `O=C1c2c(c3c4cccc(F)c4[nH]c3c3ccc4ccccc4c23)C(=O)N1O`, the growth was 54.3% (inactive). With `CC(=O)Nc1ccc(-n2cnc3cc(-c4ccc(OCCN5CCCCC5)cc4)ccc32)cc1` the figure was 115% (inactive); with `N#Cc1ncc(Br)c(NC2CCCCCC2)n1`, 91.9% (inactive).

For the molecule `CC(C)(C)OC(=O)N1CCc2c(sc3ncnc(N/N=C/c4cccc5ccccc45)c23)C1`, the growth is 5.85% (active).

`CCN1C(=O)N(CC)C2C1NN=c1s/c(=C\c3cnc(C)n3C)c(=O)n12` (stereo unspecified): the growth is -12.2% (active). In the case of `O=C(O)c1ccccc1C(=O)c1ccc(I)cc1`, the growth is 108% (inactive). To `CN(C)CCCOc1c2ccc(Cl)cc2nc2c1oc1ccc(Cl)cc12` belongs -48% (active); to `COc1cc2cc(Oc3ccc(NC(=O)Nc4ccc(Cl)c(Cl)c4)cc3)c(C)nc2cc1OCCN1CCCCC1`, 103% (inactive). With `Nc1cc(Br)c(-c2nnc(CCC(=O)c3nc4ccccc4[nH]3)o2)c(Br)c1` the figure was 16.9% (inactive).

As to `CC(=O)Oc1ccccc1C(=O)Nc1ncc([N+](=O)[O-])s1`, the growth was 36.9% (inactive).
